Laboratory results: PubChem BioAssay AID1159580 (chemical genetic matrix, 2015)
Several values for one entry are separate records, joined by “and”; a condition that tells them apart may be missing. Equal values may be shown once. The whole screen tested about 5,500 compounds, of which about 2,000 (36%) were called active. Inconclusive results (about 18%) are left out. Rule as the data show it: active = normalized growth mostly below about 0.91 (no sharp cut-off); inconclusive = no clear call, values can overlap the other calls; inactive = mostly above about 0.92. The list shows a part of the results.

Experiment: chemical genetic growth profiling, strain panel (AID 1159580);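 also: tested at 20 µM; growth read once vehicle control cultures reached saturation at 30 °C; 1 = growth at the plate median or of vehicle wells; lower values mean less growth of the strain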
Settings: S. cerevisiae deletion strains, growth OD

Measured: normalized growth

NS(=O)(=O)c1cc2c(cc1Cl)NC(C1CC3C=CC1C3)NS2(=O)=O (stereo unspecified)
inactive: locus YAL013W, strain DEP1, active compounds read low 1 | locus YAL021C, strain ccr4, active compounds read low 1 | locus YAL026C, strain drs2, active compounds read low 0.99 | locus YAL030W, strain snc1, active compounds read low 0.99 | locus YAL040C, strain CLN3, active compounds read low 0.979 | locus YBL061C, strain skt5, active compounds read low 1 | locus YBR009C, strain hhf1, active compounds read low 0.982 | locus YBR021W, strain FUR4, active compounds read low 1.03 | locus YBR023C, strain chs3, active compounds read low 0.991 | locus YBR171W, strain sec66, active compounds read low 0.981 | locus YBR229C, strain ROT2, active compounds read low 0.96 | locus YBR231C, strain swc5, active compounds read low 0.989 | locus YBR279W, strain paf1, active compounds read low 0.996 | locus YCL011C, strain gbp2, active compounds read low 0.989 | locus YCL016C, strain dcc1, active compounds read low 0.995 | locus YCL029C, strain bik1, active compounds read low 0.941 | locus YCL061C, strain MRC1 (second series), active compounds read low 0.99 | locus YCL061C, strain MRC1, active compounds read low 0.991 | locus YCL069W, strain vba3, active compounds read low 0.997 | locus YCR088W, strain abp1, active compounds read low 0.991 | locus YDL005C, strain med2, active compounds read low 0.983 | locus YDL035C, strain GPR1, active compounds read low 1.01 | locus YDL040C, strain nat1, active compounds read low 0.994 | locus YDL074C, strain BRE1, active compounds read low 1.01 | locus YDL101C, strain DUN1, active compounds read low 0.967 | locus YDL134C, strain PPH21, active compounds read low 0.99 | locus YDL185W, strain tfp1, active compounds read low 0.959 | locus YDL192W, strain arf1, active compounds read low 0.992 | locus YDR001C, strain nth1, active compounds read low 0.985 | locus YDR069C, strain doa4, active compounds read low 1.01 | locus YDR101C, strain arx1, active compounds read low 1 | locus YDR137W, strain rgp1, active compounds read low 1.01 | locus YDR150W, strain NUM1, active compounds read low 0.981 and 1 | locus YDR159W, strain sac3, active compounds read low 0.987 | locus YDR162C, strain NBP2, active compounds read low 0.911 | locus YDR195W, strain ref2 0.963 | locus YDR297W, strain sur2, active compounds read low 0.991 | locus YDR318W, strain mcm21, active compounds read low 1.02 | locus YDR334W, strain swr1, active compounds read low 0.995 | locus YDR335W, strain msn5, active compounds read low 0.991 | locus YDR363W, strain ESC2, active compounds read low 0.956 | locus YDR388W, active compounds read low 1 | locus YDR392W, strain spt3, active compounds read low 0.924 | locus YDR502C, strain sam2, active compounds read low 0.978 | locus YEL003W, strain gim4, active compounds read low 0.997 | locus YEL037C, strain rad23, active compounds read low 0.999 | locus YEL061C, strain CIN8 (second series), active compounds read low 0.984 | locus YEL061C, strain CIN8, active compounds read low 0.989 | locus YER002W, strain NOP16, active compounds read low 0.987 | locus YER015W, strain faa2, active compounds read low 0.994 | locus YER016W, strain bim1, active compounds read low 0.994 | locus YER110C, active compounds read low 0.937 | locus YER111C, strain swi4, active compounds read low 0.98 | locus YER155C, strain BEM2 (second series), active compounds read low 0.974 | locus YER155C, strain BEM2, active compounds read low 0.988 | locus YER167W, strain BCK2, active compounds read low 1.04 | locus YFR010W, strain ubp6, active compounds read low 0.988 | locus YGL078C, strain dbp3, active compounds read low 0.986 | locus YGL086W, strain mad1, active compounds read low 1.03 | locus YGL167C, strain pmr1, active compounds read low 0.987 | locus YGL173C, strain kem1, active compounds read low 0.994 | locus YGL227W, strain vid30, active compounds read low 0.978 | locus YGL240W, strain doc1, active compounds read low 0.977 | locus YGL248W, strain PDE1, active compounds read low 0.979 | locus YGL253W, strain hxk2, active compounds read low 0.995 | locus YGR078C, strain PAC10, active compounds read low 1.01 | locus YGR135W, strain pre9, active compounds read low 0.987 | locus YGR229C, strain SMI1, active compounds read low 0.998 | locus YGR252W, strain gcn5, active compounds read low 1.07 | locus YHR013C, strain ard1, active compounds read low 0.962 | locus YHR027C, strain rpn1, active compounds read low 0.993 | locus YHR030C, strain SLT2, active compounds read low 1 and 1.02 | locus YHR079C, strain IRE1 (second series), active compounds read low 1.01 | locus YHR079C, strain IRE1, active compounds read low 1.02 | locus YHR094C, strain hxt1, active compounds read low 0.998 | locus YHR129C, strain ARP1, active compounds read low 0.994 | locus YHR142W, strain chs7, active compounds read low 1 | locus YHR200W, strain rpn10, active compounds read low 0.997 | locus YIL066C, strain RNR3, active compounds read low 0.989 | locus YIL073C, strain SPO22, active compounds read low 1.08 | locus YIL125W, strain kgd1, active compounds read low 0.992 | locus YIR030C, strain dcg1, active compounds read low 0.984 | locus YJL092W, strain hpr5, active compounds read low 0.99 | locus YJL095W, strain BCK1 (second series), active compounds read low 0.99 | locus YJL095W, strain BCK1, active compounds read low 1.01 and 1.06 | locus YJL115W, strain asf1, active compounds read low 0.997 | locus YJL129C, strain trk1, active compounds read low 0.986 | locus YJL134W, strain LCB3, active compounds read low 0.984 | locus YJL154C, strain vps35, active compounds read low 0.988 | locus YJL164C, strain tpk1, active compounds read low 0.997 | locus YJL166W, strain qcr8, active compounds read low 0.997 | locus YJL168C, strain set2, active compounds read low 0.992 | locus YJL187C, strain SWE1 (second series), active compounds read low 0.975 | locus YJL187C, strain SWE1, active compounds read low 0.989 | locus YJR043C, strain POL32, active compounds read low 1.06 | locus YJR066W, strain TOR1, active compounds read low 0.976
